A selection: hits, their analogues and other compounds. The true share with any hit is near 1.8%.
Myeloid diff MLP – myeloid differentiation induction; ER-HoxA9 myeloid progenitors, lysozyme-GFP differentiation, flow cytometry; calls only at 10 µM; 1% of 360,000 active; AID 624256;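 active = normalized GFP-positive differentiation at or above the plate's own cutoff, the solvent-only control mean plus 3 SD; inconclusive = no clear call, values can overlap the other calls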;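 also: cells exposed to compound for four days before flow analysis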
ABCB6 inh MLPCN – inhibitors of human ABC transporter ABCB6; Q9NP58; 0.19% of 360,000 active; K562-ABCB6 porphyrin accumulation, flow cytometry, 1 h; active compounds read low; fluorescence ratio to DMSO, % at 10 µM; AID 602162;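 active = fluorescence ratio to DMSO below 75%, the collection mean minus 3 SD; inconclusive = too few cells collected in the well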;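 also: signal is porphyrin accumulated inside mitochondria; lower ratio means ABCB6 inhibition with less porphyrin fluorescence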
Target sequence (Q9NP58 whole entry, looked up): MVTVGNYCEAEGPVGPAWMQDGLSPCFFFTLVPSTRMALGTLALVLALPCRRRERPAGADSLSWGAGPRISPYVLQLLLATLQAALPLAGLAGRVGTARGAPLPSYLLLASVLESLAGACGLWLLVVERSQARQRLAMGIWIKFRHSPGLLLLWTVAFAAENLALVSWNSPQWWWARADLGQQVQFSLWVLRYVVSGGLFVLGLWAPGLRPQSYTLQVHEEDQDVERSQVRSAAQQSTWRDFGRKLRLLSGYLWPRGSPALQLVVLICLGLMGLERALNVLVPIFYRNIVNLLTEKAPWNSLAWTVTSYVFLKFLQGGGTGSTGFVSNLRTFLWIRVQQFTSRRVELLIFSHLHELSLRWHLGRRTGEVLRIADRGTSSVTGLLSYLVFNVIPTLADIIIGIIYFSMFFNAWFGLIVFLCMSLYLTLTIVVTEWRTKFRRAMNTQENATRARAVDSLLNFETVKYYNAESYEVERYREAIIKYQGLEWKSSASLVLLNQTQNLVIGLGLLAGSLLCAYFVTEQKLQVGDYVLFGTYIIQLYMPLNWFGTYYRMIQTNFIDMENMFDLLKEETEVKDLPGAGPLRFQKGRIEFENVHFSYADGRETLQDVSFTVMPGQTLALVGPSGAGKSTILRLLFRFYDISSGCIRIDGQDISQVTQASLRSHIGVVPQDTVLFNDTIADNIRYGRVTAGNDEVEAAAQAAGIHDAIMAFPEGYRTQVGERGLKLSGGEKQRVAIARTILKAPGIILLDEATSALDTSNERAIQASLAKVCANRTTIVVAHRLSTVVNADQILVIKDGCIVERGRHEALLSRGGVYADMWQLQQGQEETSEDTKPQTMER
Exocytosis inh – lytic granule exocytosis inhibition | inhibition, % at 10 µM | TALL-104 LAMP-1 surface exposure, flow cytometry; cells stimulated with thapsigargin and PMA | 0.66% of 360,000 active;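 active = inhibition above about 55%, limit read from the data; inconclusive = no clear call, values can overlap the other calls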
Each line names hits and unclear results; the compound was inactive in the other large screens; ! = not confirmed by another sample.

C=CCc1c(C)nc(-c2ccccc2)nc1N/N=C/c1ccccc1	none
CC(NCCC1(Cc2ccccc2Cl)CCOC(C)(C)C1)c1cccs1 (centres undefined)	none
CC(C)[C@H](NC(=O)c1ccccc1F)C(=O)OCCN1C(=O)c2ccccc2C1=O	none
COc1ccc(NC(=O)CCc2nnc3ccc(NCc4ccco4)nn23)cc1OC	Myeloid diff MLP inconclusive
COc1ccccc1CN1C(=O)CN(C2CCCC2)C(=O)C1c1ccc(F)cc1 (centres undefined)	Myeloid diff MLP active
N#Cc1c(NC(=O)c2ccccc2)sc2c1CCC2	none (no result: Myeloid diff MLP)
CCOc1ccccc1OCCn1ncc2ccc(OC)c(OC)c2c1=O	none
O=C(COC(=O)C1CCN(S(=O)(=O)c2cccs2)CC1)c1ccccc1	none
Cc1ccc(S(=O)(=O)SCCCSS(=O)(=O)c2ccc(C)cc2)cc1	none
COc1ccc(OC)c(-c2nnc3n2N=C(c2ccc(OC)c(OC4CCCC4)c2)CS3)c1	Myeloid diff MLP inconclusive
COc1ccccc1N1C(C)=CC(=C(C#N)c2nc3ccccc3s2)C=C1C	Myeloid diff MLP active
Cc1cc(Nc2cccc([N+](=O)[O-])c2)c2ccccc2n1	none
CC(C)(C)c1ccc(C(=O)Nc2nnc(Cc3c[nH]c4ccccc34)s2)cc1	none
O=C(N/N=C/c1cccc([N+](=O)[O-])c1)c1cc(-c2ccc3c(c2)OCO3)n[nH]1	none
CN(c1ccccc1)S(=O)(=O)c1cccc(NC(=O)c2ccc(Cl)c([N+](=O)[O-])c2)c1	none
CC(Sc1ccccc1)C(=O)NN=C1CCN(C)CC1 (centres undefined)	none
Nc1ccc2c(c1)N1CCN=C1S2	none
CC(C)Cc1nnc(NC(=O)C2CCCN(C(=O)c3ccc(Cl)cc3)C2)s1 (centres undefined)	none
O=[N+]([O-])c1ccc(N/N=C/c2ccccc2O)cc1	Exocytosis inh 65
N#Cc1c(NC(=O)c2cccnc2)sc2c1CCC2	Myeloid diff MLP active
N#Cc1c(C(F)(F)F)cc(-c2ccc(Cl)c(Cl)c2)nc1SCCN1CCOCC1	none
Cc1ccc(C(=O)CSc2nc3cccnc3n2C)cc1	Myeloid diff MLP active
COc1ccccc1C(=O)NCCCNC(=O)c1cccnc1	none
O=c1[nH][nH]c(=O)c2c1[nH]c(=S)n2Cc1ccccc1	none
CCOC(=O)C[n+]1c(C)sc2ccc(OC)cc21	Exocytosis inh 74.7
O=C(Cc1ccccc1)NCCSCc1ccco1	none
NC(N)=NN=C1c2ccccc2-c2ccccc21	Myeloid diff MLP active
COc1ccc(C2=Nn3c(nnc3C3CCCCC3)SC2)cc1OC	Myeloid diff MLP active
COc1ccc(C(C(=O)NC2CCCC2)N(C(=O)c2ccco2)c2cc3c(cc2C(C)=O)OCO3)cc1 (centres undefined)	none
CN(C)c1nc(SCC(=O)Nc2ccc(Cl)c(Cl)c2)nc(N2CCOCC2)n1	Exocytosis inh 74
c1ccc2c(c1)COC(CNC1CCCCC1)OC2	none
Cc1ccc(C(=O)Nc2ccccc2C(=O)NCc2ccco2)cc1	ABCB6 inh MLPCN inconclusive
COc1ccc(N)cc1-n1c(C)ccc1C	Myeloid diff MLP active
CN(C(=O)c1ccccc1NC(=O)C(F)(F)F)c1ccccc1	ABCB6 inh MLPCN 60
COc1ccc(S(=O)(=O)N2CCOCC2)cc1NC(=O)CSc1nnnn1C1CC1	none
COc1ccc(NC(=S)N2C3CCC2CC(NC(=O)NC24CC5CC(CC(C5)C2)C4)C3)c(OC)c1 (centres undefined)	none
CC1(C)CC(=O)C(C(c2cc([N+](=O)[O-])ccc2Cl)C2C(=O)CC(C)(C)CC2=O)C(=O)C1	none
CN(C)NC(=O)C(NC(=O)c1ccccc1)C12CC3CC(CC(C3)C1)C2 (centres undefined)	Myeloid diff MLP active
N/C(=N\N=Cc1ccc2c(c1)OCO2)NN=Cc1ccc2c(c1)OCO2	none (no result: Myeloid diff MLP)
Cc1cc(-c2cccs2)c2c(N)c(C(=O)c3ccc4c(c3)OCO4)sc2n1	Myeloid diff MLP active
C=CCn1cc(C(=O)N2CCN(C)CC2)c(=O)c2cc(S(=O)(=O)N(CC)CC)ccc21	none
COc1ccc(OC)c(S(=O)(=O)NCc2ccccc2)c1	ABCB6 inh MLPCN 68.0
COc1ccc(C2C(C#N)=C(C)NC3=C2C(=O)CC(C)(C)C3)cc1 (centres undefined)	none
CCc1nc(N)nc(N)c1-c1ccc(NCCN)c([N+](=O)[O-])c1	Myeloid diff MLP inconclusive
COCCNC(=O)C1(C)CCCN(C(=O)c2c(-c3ccccc3)noc2C)C1 (centres undefined)	none
CC/C(=N\Nc1ccc([N+](=O)[O-])cc1)c1ccccc1	none
O=C(c1cccs1)N1CCCC(c2nc3c(nnn3Cc3cccc(Cl)c3)c(=O)[nH]2)C1 (centres undefined)	none
N#Cc1cc2ccccc2nc1SCC(=O)NC1CC1	none
Cc1c(N=C/C=C2/N(C)c3ccccc3C2(C)C)c(=O)n(-c2ccccc2)n1C	Myeloid diff MLP active!
C=C1C(=O)[C@]23C[C@H]1CC[C@H]2[C@]1(C)[C@@H](O)CC[C@@](C)(C(=O)O)[C@H]1C[C@@H]3O	Myeloid diff MLP active
O=C1c2ccccc2C(=O)N1SC1CCCCC1	Exocytosis inh 87
Cc1ccc(-c2csc(N=C(N)N)n2)cc1	none
O=C(CCn1c(=O)sc2ccccc21)Nc1ccon1	none
CC1=C(C(=O)N2CCCCCC2)CC(CC(=O)NCC2CCCCC2)C(=O)N1CCCN1CCCC1=O (centres undefined)	none
CCOc1ccc(-c2nc(=S)[nH][nH]2)cc1	none
COc1cccc(NC(=O)CN(C)C(=O)C(Sc2ccccc2)c2ccccc2)c1 (centres undefined)	none
CCCCN(C)Cc1c(C)[nH]c2ccc(C)cc2c1=O	none
Oc1cccc(-c2sc3ccccc3c2-c2ccc(OCCN3CCCCC3)cc2)c1	Myeloid diff MLP inconclusive, Exocytosis inh 59
Nn1c(SCC(=O)N2CCOCC2)nnc1-c1ccc(Cl)cc1Cl	none
CC(C)(C)OC(=O)N1CCN(Cc2ccc(F)c(B(O)O)c2)CC1	Myeloid diff MLP active
COCCNC(=S)N1CCN(Cc2cccc(OC)c2)CC1	none
C/C(Cl)=C\Cn1c(O)c(N=NC(N)=S)c2cc(Br)ccc21	none
Cc1ccc(C2=NN(C(=O)CSc3nccn3C)C(c3ccco3)C2)cc1 (centres undefined)	Myeloid diff MLP active
COCC(=O)NCCc1ccc(S(N)(=O)=O)cc1	Myeloid diff MLP active
Cc1ccc(S(=O)(=O)CS(=O)(=O)c2ccc(C)cc2)cc1	none
CC(=O)Nc1ccc(S(=O)(=O)NCCC(=O)N2CCC(Cc3ccccc3)CC2)cc1	none
S=C(Nc1cccc(Cl)c1)N(CCCN1CCCC1)Cc1cccn1Cc1ccc(Cl)cc1	Exocytosis inh 84.6
COc1ccc(-c2c(C(=O)c3ccc(Br)cc3)[nH]c(N)c2C(=O)c2ccccc2)cc1OC	Myeloid diff MLP active

Screening data from PubChem.
